Shown are actives, neighbours in structure and some others; about 1.6% of the full set was active somewhere.
KCNQ2 inh – rat KCNQ2 potassium channel inhibitors, primary screen, cell-based, CHO-K1, FluxOR thallium flux, B-score | B-score at 10 µM | hit rate 1.1% among 310,000 | 20 min; active compounds read low | Potassium voltage-gated channel subfamily KQT member 2 (Rattus norvegicus), O88943;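 active = fluorescence ratio B-score at most minus 3 library SDs, with starting brightness B-score within 2 library SDs, cut at about -5.5 in these data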
Target sequence (O88943 whole entry, looked up): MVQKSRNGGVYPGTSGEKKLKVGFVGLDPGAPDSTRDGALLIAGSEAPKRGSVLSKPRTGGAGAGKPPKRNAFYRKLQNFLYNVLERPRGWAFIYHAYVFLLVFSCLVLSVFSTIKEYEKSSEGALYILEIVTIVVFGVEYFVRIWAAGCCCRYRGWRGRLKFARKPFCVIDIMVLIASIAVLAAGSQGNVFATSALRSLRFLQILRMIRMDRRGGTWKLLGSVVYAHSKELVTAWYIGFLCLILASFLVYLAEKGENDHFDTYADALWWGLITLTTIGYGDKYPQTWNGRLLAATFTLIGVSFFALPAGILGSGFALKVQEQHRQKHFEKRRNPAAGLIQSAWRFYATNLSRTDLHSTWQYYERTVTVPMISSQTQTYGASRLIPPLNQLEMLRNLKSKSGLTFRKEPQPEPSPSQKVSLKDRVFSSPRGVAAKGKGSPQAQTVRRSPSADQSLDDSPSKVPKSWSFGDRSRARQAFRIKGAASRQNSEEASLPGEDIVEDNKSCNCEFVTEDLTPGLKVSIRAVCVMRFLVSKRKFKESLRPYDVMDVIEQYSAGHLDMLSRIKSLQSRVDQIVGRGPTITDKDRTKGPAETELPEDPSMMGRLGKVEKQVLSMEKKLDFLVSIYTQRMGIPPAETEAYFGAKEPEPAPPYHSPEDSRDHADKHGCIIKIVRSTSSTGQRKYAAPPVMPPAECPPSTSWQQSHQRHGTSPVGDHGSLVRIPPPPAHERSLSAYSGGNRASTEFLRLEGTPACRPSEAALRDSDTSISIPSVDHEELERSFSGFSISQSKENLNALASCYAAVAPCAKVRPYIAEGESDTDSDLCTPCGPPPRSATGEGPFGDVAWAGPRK
KCNQ2 pot – potentiators of rat KCNQ2 potassium channel | Potassium voltage-gated channel subfamily KQT member 2 (Rattus norvegicus), O88943 | CHO-K1 KCNQ2, FluxOR thallium flux fluorescence; active compounds read high | B-score at 10 µM | hit rate 0.54% among 310,000 | AID 2239, 2010;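 active = fluorescence ratio B-score at least 3 SD of library B-scores, with initial fluorescence B-score within 3 of them, cut at about 5.3 in these data; same plate scores as AID 2156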;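 also: B-score of peak minus minimum over baseline fluorescence ratio after K+ and Tl+ stimulus; positive B-score means potentiation of KCNQ2 with more thallium influx and brighter signal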
Starred values were filed as active, the others as inactive; i = inactive; x = not tested or not shown.

SMILES | KCNQ2 inh | KCNQ2 pot
CCOC(=O)c1sc2nccc(N(C)C)c2c1N=CNOCc1c(F)cccc1Cl | -6.2* | -6.2
Cc1ccc(NC(=O)[C@H](Cc2c[nH]c3ccccc23)NC(=O)[C@@H]2Cc3ccccc3CN2)c(C)c1 | -6.7* | -6.7
CN(C)/N=C/C=C1\CCC/C(=C\c2ccc(F)c(F)c2)C1=O | -7.1* | -7.1
CC12CCC(=O)N1C(C(=O)Nc1nc(-c3cc(F)ccc3F)cs1)CS2 (centres undefined) | i | x
CCOc1ccc(N(CC(=O)Nc2cc(Cl)ccc2C)S(C)(=O)=O)cc1 | i | x
COc1ccc(-c2csc3nc[nH]c(=O)c23)cc1OC | i | 1.1
CC1(C)CC(=O)C2=C(C1)OC1=C(C2)C(=O)CC(C)(C)C1 | -6* | -6
COc1ccc(CNC(=O)C2CCCN2S(=O)(=O)c2ccc(F)cc2)cc1 (centres undefined) | i | x
CC(C)CCCCCCNC(=S)Nc1ccc(S(=O)(=O)N2CCOCC2)cc1 | i | x
Cc1ccccc1S(=O)(=O)Cc1ccc(C(=O)N2CCN(c3ccccc3F)CC2)o1 | i | x
COCCC(=O)N1CCCC(C(=O)c2ccc(C(F)(F)F)cc2)C1 (centres undefined) | i | 6.8*
Cc1c(C)n2c(SCC(=O)Nc3cccc4ccccc34)nnc2[nH]c1=O | i | 0.36
CN1C(=O)C(CC(=O)Nc2ccc(F)cc2)N(NC(=O)c2cccc(F)c2)C1=S (centres undefined) | i | x
O=C(COC(=O)c1ccc(OC(F)F)cc1)NCCCN1CCCC1=O | i | 1.3
Cc1nc2c(C)cccc2cc1C(=O)N/N=C/c1cccnc1 | i | x
Cc1ccc(CNC(=O)NC23CC4CC(CC(C4)C2)C3)cc1 | i | 11*
Cn1nccc1C(=O)Oc1cccc(/C=N/NC(=O)c2ccccc2O)c1 | i | 0.6
CCCCCCCCN1[C@@H](CC(=O)OC)c2cc(F)ccc2S1(=O)=O | -6* | -6
CN(C)c1ccc(/C=N/N2C(=S)SC(C)(C)C2N(O)C(=O)Nc2ccc([N+](=O)[O-])cc2)cc1 (centres undefined) | -6.8* | -6.8
CCn1cc(C2=NC(c3ccccc3)CO2)c2ccccc21 (centres undefined) | -5.7* | -5.7
CC(=O)Nc1nnc(S(=O)(=O)N2CCN(c3ccc([N+](=O)[O-])cc3Cl)CC2)s1 | i | x
O=C(NCc1ccccc1)C1CCC(=O)N(CCN2CCOCC2)C1 (centres undefined) | i | 0.69
Cn1nc(C(=O)Nc2ccc(S(=O)(=O)Nc3ncccn3)cc2)ccc1=O | i | x
COc1ccccc1OCC(=O)N1CCCC(Nc2ccc(C)c(C)c2)C1 (centres undefined) | i | x
CCN(CC(=O)Nc1cc(S(=O)(=O)N2CCCCC2)ccc1Cl)Cc1ccccc1 | -7.8* | -7.8
SMILES | KCNQ2 inh | KCNQ2 pot
COc1ccc(S(=O)(=O)Nc2cc3c4c(oc3c3ccccc23)CC(C)(C)CC4=O)cc1 | -6.5* | -6.5
COc1ccccc1N=Cc1c(C)[nH]n(-c2ccc(C)cc2C)c1=O | i | x
CC[C@H]1CC2CN3CCc4c([nH]c5c([C@H]6C[C@H]7[C@H](CC)CN(C)[C@@H](Cc8c6[nH]c6ccccc86)[C@H]7C(=O)OC)c(OC)ccc45)C(C(=O)OC)(C2)C13 | -7.5* | -7.5
Cc1ccc(S(=O)(=O)c2c(COC(=O)c3ccccc3Cl)c(-c3ccccc3)nn2C)cc1 | i | x
O=C(Cc1ccccc1)Nc1ccccc1N1CCOCC1 | i | x
CCOC(=O)c1ccc(NC(=S)Nc2ccc(Br)cc2N)cc1 | i | 0.02
O=C(COc1ccccc1)Nc1c2c(nn1-c1ccccc1)CS(=O)C2 (centres undefined) | i | x
COc1cccc(C2Nc3ccc4ccccc4c3C3=C2C(=O)CC(C)(C)C3)c1OCC(=O)O (centres undefined) | i | 0.24
Cc1c(NC(=O)C(C)Oc2ccc(Br)cc2Cl)c(=O)n(-c2ccccc2)n1C (centres undefined) | i | x
CCCCn1c(N)c(N(CCOC)C(=O)COC(=O)CSc2cc(C)c3ccccc3n2)c(=O)[nH]c1=O | i | x
COc1ccc2nc3oc(C(=O)N4CCN(c5cccc(Cl)c5)CC4)cc3cc2c1 | -5.8* | -5.8
O=C(CSCc1ccc(Br)cc1)NCCc1ccccc1 | -5.5* | -5.5
CCS(=O)(=O)N1Cc2ccccc2CC1C(=O)NCC12CC3CC(CC(C3)C1)C2 (centres undefined) | -7.1* | -7.1
COc1cccc(N2[C@@H](CC(C)=O)c3ccc(/C=C/C(C)=O)cc3S2(=O)=O)c1 | i | x
CC1CCC(C(C)C)C(OC(=O)C[n+]2cc(-c3ccc(Cl)cc3)n3c2CCC3)C1 (centres undefined) | i | 0.19
O=C(CSc1nc(=O)n(Cc2ccccn2)c2c1CCC2)Nc1ccc(F)cc1F | i | 0.7
COC(=O)c1cccc(NC(=S)Nc2ccccc2Cl)c1 | i | 0.44
CC(C)(C)OC(=O)N1CCC(CC2CC(c3cccc(Br)c3)=NO2)(C(=O)NCC2CCCCC2)CC1 (centres undefined) | -8.1* | -8.1
O=C(NCCc1ccccc1)C1=CCN(S(=O)(=O)c2ccccc2)CC1 | i | 0.01
C(#Cc1ccccc1)CN1CCN(c2ccccn2)CC1 | i | 0.75
COc1cc(OC)c(N(C)S(=O)(=O)c2cccc(C(=O)OCC(=O)c3c[nH]c4ccccc34)c2)cc1Cl | i | 6.3*
Cc1ccc(S(=O)(=O)N2CCC(=O)N(C(COCc3ccc(C(F)(F)F)cc3)C(C)C)CC2)cc1 (centres undefined) | i | x

Compound activity deposited in PubChem by Johns Hopkins Ion Channel Center.
